Source: the supplement of paper PMC10849652
The full data set covers some 7,900 targets. This sample favours those with a hit. About 0.6% of all pairs of compound and target were hits. Values without a mark were called inactive.

Each target was assayed with CCCCN(Cc1ccc(C(=O)NO)cc1)C(=O)Nc1ccccc1 [Nexturastat A] (assay: log2 fold change, soluble protein after heating vs DMSO (PISA); higher = thermal stabilisation; K562 cells, 10 uM, 30 min; active = over 0.2 and 3.5 SD of the protein, either way, in both replicates (recomputed)).
Outline: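 For each measurement, 10 μM compound was applied for 30 min to K562 cells at 2×10^6 cells/mL. Aliquots were heated for 3 min across 48°C-58°C, pooled, and extracted in PBS with 0.5% NP-40 at 4°C; the supernatant after 21,000xg for 90 min was soluble protein. This was quantified by TMTpro 16plex LC-MS/MS with channel sums equalised, and thermal stability was reported relative to control samples from duplicates, on a log2 fold-change scale.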

UniProt Q14157, sequence (Q14157 whole entry, looked up): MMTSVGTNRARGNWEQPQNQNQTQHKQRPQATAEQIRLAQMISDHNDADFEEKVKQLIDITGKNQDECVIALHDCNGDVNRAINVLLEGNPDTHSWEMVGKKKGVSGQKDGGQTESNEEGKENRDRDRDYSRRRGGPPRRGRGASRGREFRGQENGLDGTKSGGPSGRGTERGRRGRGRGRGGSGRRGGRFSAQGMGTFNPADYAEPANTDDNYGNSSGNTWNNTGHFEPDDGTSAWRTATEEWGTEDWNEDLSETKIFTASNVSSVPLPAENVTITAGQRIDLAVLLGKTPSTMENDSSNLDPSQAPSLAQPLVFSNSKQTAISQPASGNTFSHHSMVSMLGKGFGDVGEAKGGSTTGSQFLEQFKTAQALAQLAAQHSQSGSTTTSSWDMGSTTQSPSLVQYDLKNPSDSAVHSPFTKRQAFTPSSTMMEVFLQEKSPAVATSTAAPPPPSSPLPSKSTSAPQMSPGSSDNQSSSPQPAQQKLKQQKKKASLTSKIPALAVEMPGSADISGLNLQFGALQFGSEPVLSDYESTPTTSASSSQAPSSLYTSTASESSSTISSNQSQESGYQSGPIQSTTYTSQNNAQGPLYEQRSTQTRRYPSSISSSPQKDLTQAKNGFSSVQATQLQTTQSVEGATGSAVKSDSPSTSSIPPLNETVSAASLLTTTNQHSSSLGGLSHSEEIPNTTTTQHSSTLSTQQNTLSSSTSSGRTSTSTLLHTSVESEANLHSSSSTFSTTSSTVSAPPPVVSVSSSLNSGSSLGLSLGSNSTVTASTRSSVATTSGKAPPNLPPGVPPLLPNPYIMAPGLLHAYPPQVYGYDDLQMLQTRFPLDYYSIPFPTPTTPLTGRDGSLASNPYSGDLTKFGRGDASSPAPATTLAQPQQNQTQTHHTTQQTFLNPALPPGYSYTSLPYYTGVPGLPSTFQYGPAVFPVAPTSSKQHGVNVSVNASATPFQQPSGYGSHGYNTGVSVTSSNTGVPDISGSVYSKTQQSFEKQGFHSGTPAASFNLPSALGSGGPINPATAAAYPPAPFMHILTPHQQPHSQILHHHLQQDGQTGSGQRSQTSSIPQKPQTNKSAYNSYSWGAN
UniProt Q9Y4E8, sequence (Q9Y4E8 whole entry, looked up): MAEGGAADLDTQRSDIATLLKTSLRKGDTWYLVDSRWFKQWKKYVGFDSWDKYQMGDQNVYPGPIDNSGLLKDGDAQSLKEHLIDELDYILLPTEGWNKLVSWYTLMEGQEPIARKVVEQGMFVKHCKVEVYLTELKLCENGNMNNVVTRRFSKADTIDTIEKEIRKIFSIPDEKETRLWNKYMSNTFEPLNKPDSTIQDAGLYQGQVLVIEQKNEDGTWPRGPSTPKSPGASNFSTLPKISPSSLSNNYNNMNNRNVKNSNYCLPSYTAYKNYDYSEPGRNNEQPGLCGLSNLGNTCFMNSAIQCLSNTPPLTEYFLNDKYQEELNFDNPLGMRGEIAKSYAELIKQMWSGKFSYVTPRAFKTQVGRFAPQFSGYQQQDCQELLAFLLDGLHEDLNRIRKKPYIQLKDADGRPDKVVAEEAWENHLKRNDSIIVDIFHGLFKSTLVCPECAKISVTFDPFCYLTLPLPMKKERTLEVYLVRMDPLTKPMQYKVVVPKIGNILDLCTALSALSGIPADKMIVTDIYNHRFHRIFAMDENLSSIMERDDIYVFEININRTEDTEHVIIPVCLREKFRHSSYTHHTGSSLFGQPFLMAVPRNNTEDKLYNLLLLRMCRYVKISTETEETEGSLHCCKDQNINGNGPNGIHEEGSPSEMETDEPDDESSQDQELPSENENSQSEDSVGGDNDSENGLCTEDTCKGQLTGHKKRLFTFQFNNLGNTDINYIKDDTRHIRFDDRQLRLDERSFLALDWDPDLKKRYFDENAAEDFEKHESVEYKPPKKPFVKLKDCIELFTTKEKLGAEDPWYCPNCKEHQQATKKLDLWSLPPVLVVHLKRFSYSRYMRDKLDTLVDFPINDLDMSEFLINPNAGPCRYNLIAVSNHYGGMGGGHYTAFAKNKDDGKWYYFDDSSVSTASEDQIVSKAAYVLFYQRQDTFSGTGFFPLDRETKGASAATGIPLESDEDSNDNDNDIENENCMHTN
UniProt Q86UV5, sequence (Q86UV5 whole entry, looked up): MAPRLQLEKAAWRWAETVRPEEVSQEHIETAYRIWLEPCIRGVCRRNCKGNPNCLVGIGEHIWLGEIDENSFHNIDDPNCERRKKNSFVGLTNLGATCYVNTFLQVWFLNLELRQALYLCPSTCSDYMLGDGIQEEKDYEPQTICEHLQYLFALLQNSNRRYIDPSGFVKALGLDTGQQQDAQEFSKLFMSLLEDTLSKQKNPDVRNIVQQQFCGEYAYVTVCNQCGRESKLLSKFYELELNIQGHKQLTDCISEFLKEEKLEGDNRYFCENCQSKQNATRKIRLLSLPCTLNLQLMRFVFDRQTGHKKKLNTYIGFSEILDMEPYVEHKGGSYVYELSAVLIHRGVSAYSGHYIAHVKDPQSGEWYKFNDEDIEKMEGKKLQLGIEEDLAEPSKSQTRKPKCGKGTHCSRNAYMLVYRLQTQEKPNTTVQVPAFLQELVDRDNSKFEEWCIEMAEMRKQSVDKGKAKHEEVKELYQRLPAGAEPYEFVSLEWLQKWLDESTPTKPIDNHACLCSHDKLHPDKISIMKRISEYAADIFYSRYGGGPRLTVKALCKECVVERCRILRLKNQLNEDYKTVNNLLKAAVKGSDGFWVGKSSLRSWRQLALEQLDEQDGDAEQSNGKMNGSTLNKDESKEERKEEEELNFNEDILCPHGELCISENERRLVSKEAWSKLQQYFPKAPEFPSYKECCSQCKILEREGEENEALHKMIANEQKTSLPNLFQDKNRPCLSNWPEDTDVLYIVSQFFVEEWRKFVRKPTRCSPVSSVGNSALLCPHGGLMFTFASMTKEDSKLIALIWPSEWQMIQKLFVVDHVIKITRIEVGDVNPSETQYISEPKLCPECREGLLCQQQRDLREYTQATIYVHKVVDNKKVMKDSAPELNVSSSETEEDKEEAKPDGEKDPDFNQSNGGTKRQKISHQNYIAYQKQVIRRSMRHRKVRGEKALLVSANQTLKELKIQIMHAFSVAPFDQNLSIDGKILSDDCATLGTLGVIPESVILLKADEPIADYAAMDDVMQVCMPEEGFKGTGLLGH
UniProt O00258, sequence (O00258 whole entry, looked up): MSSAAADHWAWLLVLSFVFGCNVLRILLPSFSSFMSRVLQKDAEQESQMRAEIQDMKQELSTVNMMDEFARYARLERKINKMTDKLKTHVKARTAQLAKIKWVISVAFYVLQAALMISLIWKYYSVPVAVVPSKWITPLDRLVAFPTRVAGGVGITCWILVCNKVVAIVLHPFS
UniProt Q8N4H5, sequence (Q8N4H5 whole entry, looked up): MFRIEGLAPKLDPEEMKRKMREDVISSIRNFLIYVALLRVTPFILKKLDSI
UniProt Q9H3M7, sequence (Q9H3M7 whole entry, looked up): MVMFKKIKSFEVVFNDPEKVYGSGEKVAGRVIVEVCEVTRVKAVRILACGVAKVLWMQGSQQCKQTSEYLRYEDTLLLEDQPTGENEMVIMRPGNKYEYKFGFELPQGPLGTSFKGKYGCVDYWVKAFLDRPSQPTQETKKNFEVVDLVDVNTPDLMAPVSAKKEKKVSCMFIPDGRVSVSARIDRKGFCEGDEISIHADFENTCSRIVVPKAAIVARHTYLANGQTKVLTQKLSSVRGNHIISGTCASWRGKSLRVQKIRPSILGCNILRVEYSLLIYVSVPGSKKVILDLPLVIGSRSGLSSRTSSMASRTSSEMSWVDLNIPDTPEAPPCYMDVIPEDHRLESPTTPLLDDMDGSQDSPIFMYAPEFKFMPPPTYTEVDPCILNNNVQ
UniProt Q7Z392, sequence (Q7Z392 whole entry, looked up): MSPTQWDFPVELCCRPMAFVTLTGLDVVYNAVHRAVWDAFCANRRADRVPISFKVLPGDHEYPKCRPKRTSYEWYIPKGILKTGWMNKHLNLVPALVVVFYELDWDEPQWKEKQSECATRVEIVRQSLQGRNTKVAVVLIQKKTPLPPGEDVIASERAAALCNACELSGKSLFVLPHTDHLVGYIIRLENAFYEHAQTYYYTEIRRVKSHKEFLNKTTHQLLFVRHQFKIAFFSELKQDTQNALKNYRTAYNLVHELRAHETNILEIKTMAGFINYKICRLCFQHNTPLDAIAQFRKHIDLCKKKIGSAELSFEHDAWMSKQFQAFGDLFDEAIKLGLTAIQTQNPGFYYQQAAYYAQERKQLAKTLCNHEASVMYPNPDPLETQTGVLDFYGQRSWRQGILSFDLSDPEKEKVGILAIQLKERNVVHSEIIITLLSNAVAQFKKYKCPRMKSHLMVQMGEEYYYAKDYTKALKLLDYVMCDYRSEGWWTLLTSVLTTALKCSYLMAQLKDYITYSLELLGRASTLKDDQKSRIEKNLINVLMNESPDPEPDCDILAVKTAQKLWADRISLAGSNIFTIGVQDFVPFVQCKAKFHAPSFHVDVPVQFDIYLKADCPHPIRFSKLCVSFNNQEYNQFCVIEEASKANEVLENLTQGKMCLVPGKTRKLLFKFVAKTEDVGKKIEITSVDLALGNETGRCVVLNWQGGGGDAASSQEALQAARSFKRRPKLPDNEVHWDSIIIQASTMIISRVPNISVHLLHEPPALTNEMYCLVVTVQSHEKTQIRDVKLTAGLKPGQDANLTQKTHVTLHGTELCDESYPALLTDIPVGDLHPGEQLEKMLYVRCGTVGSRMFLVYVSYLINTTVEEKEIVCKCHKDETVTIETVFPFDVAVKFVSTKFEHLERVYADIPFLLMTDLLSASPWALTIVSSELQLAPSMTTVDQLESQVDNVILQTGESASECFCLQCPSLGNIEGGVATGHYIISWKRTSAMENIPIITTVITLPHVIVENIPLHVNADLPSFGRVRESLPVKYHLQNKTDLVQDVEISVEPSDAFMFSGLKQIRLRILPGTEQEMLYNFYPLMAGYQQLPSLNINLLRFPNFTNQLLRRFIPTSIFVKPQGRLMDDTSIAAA
UniProt Q99757, sequence (Q99757 whole entry, looked up): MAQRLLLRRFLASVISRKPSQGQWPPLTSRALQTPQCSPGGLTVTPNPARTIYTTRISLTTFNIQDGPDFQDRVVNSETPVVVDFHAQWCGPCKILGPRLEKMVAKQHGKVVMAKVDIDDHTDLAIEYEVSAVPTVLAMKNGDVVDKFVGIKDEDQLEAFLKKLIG

| Target | log2 fold change |
| --- | --- |
| WDHD1 (UniProt O75717) | -0.053 |
| TOMM5 isoform 2 (UniProt Q8N4H5) | 0.025 |
| WDR41 (UniProt Q9HAD4) | 0.002 |
| XPO5 (UniProt Q9HAV4) | -0.053 |
| VARS2, A0A0G2JL52 | 0.005 |
| WNK1 isoform 7 (UniProt Q9H4A3) | -0.03 |
| TRIM28 (UniProt Q13263) | -0.059 |
| WRB (UniProt O00258) | -0.25 (active) |
| UBR2 (UniProt Q8IWV8) | 0.078 |
| UBE2S (UniProt Q16763) | 0.057 |
| VPS13B (UniProt Q7Z7G8) | -0.011 |
| TRMT10C (UniProt Q7L0Y3) | -0.095 |
| XPNPEP3 (UniProt Q9NQH7) | -0.08 |
| TMEM189-UBE2V1 (UniProt I3L0A0) | -0.042 |
| USP15 (UniProt Q9Y4E8) | -0.001 |
| VWA8 (UniProt A3KMH1) | -0.059 |
| TUBAL3 (UniProt A6NHL2) | -0.106 |
| XPO1 (UniProt O14980) | -0.061 |

| Target | log2 fold change |
| --- | --- |
| U2AF2 (UniProt P26368) | -0.048 |
| WDR47 (UniProt O94967) | -0.048 |
| U2AF1 isoform 2 (UniProt Q01081) | 0.011 |
| XPNPEP1 isoform 3 (UniProt Q9NQW7) | -0.014 |
| UBA1 (UniProt P22314) | -0.066 |
| WDR4 (UniProt P57081) | 0.048 |
| VPS35L (UniProt Q7Z3J2) | 0.05 |
| UBA6 | -0.027 |
| UQCR10 (UniProt Q9UDW1) | -0.049 |
| TRAPPC11 (UniProt Q7Z392) | 0.046 |
| TXN2 (UniProt Q99757) | 0.093 |
| UBAP2L isoform 1 (UniProt Q14157) | 0.012 |
| TMEM208 (UniProt Q9BTX3) | -0.112 |
| UBAP2L isoform 5 (UniProt Q14157) | 0.017 |
| TXNIP (UniProt Q9H3M7) | 0.177 |
| VRK2 (UniProt Q86Y07) | 0.04 |
| WDR61 (UniProt Q9GZS3) | -0.035 |
| USP48 isoform 8 (UniProt Q86UV5) | -0.006 |
